# Sm TGR block = S. mansoni TGR enzyme inhibition. purified TGR, DTNB reduction, TNB absorbance 405 nm. Potency, µM (titrated, usually from 114 µM), usual class: inhibitors. actives 3% (n = 360,000); also: nearly all actives have a fitted effect of over 60% in size
#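 TGR 20 nM + NADPH 100 uM (dispensed conc.), cpd preinc 15 min RT; start with NADPH (500 uM addition) then DTNB (15 mM addition). Kinetic TNB absorbance, 405 nm filter. Four-parameter Hill fit across titration.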
# SARS PLP yeast = blocks SARS-CoV papain-like protease in a yeast assay; actives 0.19% (n = 330,000); S. cerevisiae expressing SARS-CoV PLpro, growth rescue; AID 485353; Potency, µM (doses to about 32.9 µM), actives largely listed as activators; calls by dose curve; also: nearly all actives have a fitted effect of over 55% in size
# HCMV antiviral = inhibitors of human cytomegalovirus; activity change, negative = inhibition, % at 57.5 µM; HFF cells, HCMV-luciferase reporter, 72 h; hits give low values; actives 4.5% (n = 410,000); in the data active = activity change below about -60%; inconclusive = no clear call, values can overlap the other calls; inactive = above about -39%
#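 Compounds were evaluated in HFFs infected with an HCMV luciferase reporter virus (MOI 1 PFU/cell). Luciferase in lysates collected 72 h post infection served as the replication measure.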
# Pf growth 96h = P. falciparum growth inhibition at 96 hours | Potency, µM (doses to about 28.7 µM), most hits filed as inhibitors | actives 6.9% (n = 320,000) | P. falciparum luciferase reporter growth, 96 h
#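 Delayed-death screen, second-generation endpoint: infected erythrocytes, 2% hematocrit, 0.05% parasitemia final; 96 hours at 37 C, 5% CO2; luciferase detection reagent; luminescence decrease equals reduced growth.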
# Pf growth 48h = P. falciparum growth inhibition at 48 hours (one generation) | P. falciparum luciferase growth in erythrocytes, 48 h | Potency, µM (doses to about 28.7 µM), hits mostly inhibitors | actives 5.9% (n = 310,000) | AID 504832
#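 Erythrocytes infected with P. falciparum carrying an integrated firefly luciferase reporter (2% hematocrit, 0.1% parasitemia final) were exposed to compounds in RPMI 1640 with 0.5% Albumax at 37 C, 5% CO2. Growth inhibition was scored as reduced luminescence.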
# HCV inhibitor = blocks hepatitis C virus | Huh7.5.1 HCVcc-Cre infection, luciferase reporter, 44 h | Potency, µM (titrated, usually from 41.8 µM), most hits filed as inhibitors | actives 3.4% (n = 340,000) | AID 651820
#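 Luciferase read-out (15 sec integration) after a 15 min room-temperature substrate step quantifies HCVcc-Cre infection. Cells, 1,000 per well, had compound added 4 h post-plating, then virus at ~0.5 moi, and were cultured 44 h.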
# Numbers stand for hits; n = inactive; u = inconclusive; x = no result shown; + = active, no number; ! = not confirmed by another sample; [ ] = another dose, or the depositor's remark. This is a sample that favours compounds with a hit; in the whole collection about 15% have one here. Unless noted, calls follow the shape of the dose curve; as a rule, active = well fitted curve in the direction sought with a large enough effect; inconclusive = small, poorly fitted or top-dose-only effect, or another doubt; inactive = no such curve, though single readings can be large; an effect the other way counts as inactive or inconclusive.
SMILES,Sm TGR block,SARS PLP yeast,HCMV antiviral,Pf growth 96h,Pf growth 48h,HCV inhibitor
Cc1ccc(NC(=O)CSc2nnc(Cc3cccn3C)n2-c2ccc(F)cc2)cc1,n,n,n,u,u,n
COc1cc(NC(=O)CN2C(=O)C(=O)N(C3CCCC3)C2=O)cc(OC)c1,n,n,-99,n,n,n
CCN(CC)S(=O)(=O)c1cccc(NC(=O)COC(=O)c2[nH]c(C)c(C(C)=O)c2C)c1,x,x,-85,x,x,x
COc1ccccc1CCNC(=O)C(=O)NCC(c1cccs1)S(=O)(=O)c1ccc(F)cc1 (stereo not given),n,x,n,x,x,x
COc1ccccc1NC(=O)N1c2ccc(F)cc2CCC1C (stereo not given),n,n,n,4.7µM,n,n
Cc1coc2c(C)c3oc(=O)c(CCC(=O)NCCCN4CCOCC4)c(C)c3cc12,n,n,n,u,u,u
Cc1cc(C(=O)O)c(C)n1-c1ccccc1,n,n,n,n,x,n
O=C(Nc1ccc2nc3n(c(=O)c2c1)CCCCC3)c1c(F)ccc([N+](=O)[O-])c1F,u,n,-100,u,u,14µM
Oc1c(CN2CCCCC2)ccc2cccnc12,x,x,-73.5,x,x,10µM
N#Cc1cccc(NC(=O)C2CCN(c3cnccn3)CC2)c1,n,x,n,x,x,x
O=C1C(=O)c2ccccc2C(O)=C1CC=C(Cl)Cl,x,x,-95,x,x,n
O=C(COc1ccc(C(=O)c2ccc(F)cc2)cc1)NCc1ccc(F)cc1,n,n,-77.7,u,n,n
COc1cc(C(=O)N2CCN(c3cccc(C)c3C)CC2)cc(OC)c1OC,u,n,u,10.4µM,u,u
Cn1c(CC(=O)Nc2ccccc2)cc2ccccc21,n,n,n,n,n,n
COc1ccc2cc(S(=O)(=O)NCc3cccnc3)ccc2c1,n,n,u,n,n,u
CCn1c(-c2ccccc2)c(C(=O)CCl)c2ccccc21,17.8µM,n,-99.6,u,n,8.91µM
C#CCOCCOCCOCCNc1nc(N2CCN(C(=O)[C@H](CCCCN)n3cc(CCCC)nn3)CC2)nc(N2CCN(C(=O)[C@H](Cc3ccc(O)cc3)n3cc(CCO)nn3)CC2)n1,35µM,n,x,n,n,u
CCCCSCCCNC(=O)c1cn(C)c2ccc(S(=O)(=O)N3CCCC3)cc2c1=O,n,n,n,10µM,u,n
C=C1SC(=Nc2c(C)cc(C)cc2C)N(C(=O)c2sc3ccccc3c2Cl)C12CCCCC2,n,n,n,1.7µM,u,n
O=C1/C(=C/c2ccccc2Cl)SC(=S)N1CCCC(=O)N(CCO)c1ccccc1,n,n,-90.8,n,u,12.6µM
Cc1ccc(C2C(C(=O)c3cccs3)=C(O)C(=O)N2CCN2CCOCC2)o1 (stereo not given),20µM,n,n,u,n,n
COc1ccc(N2CCN(c3nc4ccc(C)cc4n4nnnc34)CC2)cc1,n,x,u,x,x,x
Cc1ccccc1CN1CCC(CNC(=O)C2CCCN(c3ncnc4c3nc3n4CCCCC3)C2)CC1 (stereo not given),n,n,n,6.57µM,11.7µM,n
CCN1C(=O)c2ccc(C(=O)Nc3ccc(O)cc3C)cc2C1=O,n,n,n,n,n,n
Cc1ccc(-c2ccc(C(=O)O)[nH]2)cc1,n,n,n,6.6µM,n,n
SMILES,Sm TGR block,SARS PLP yeast,HCMV antiviral,Pf growth 96h,Pf growth 48h,HCV inhibitor
CCOc1ccc(Nc2nc(N)c([N+](=O)[O-])c(NCc3ccccc3)n2)cc1,n,n,n,u,5.2µM,n
COc1ccc(C(C)(C)C)cc1S(=O)(=O)n1ccnc1C,n,n,-70,n[1.15 µM],u,n
CCSc1nnc(CNC(=O)C23CC4CC(CC(C4)C2)C3)n1Cc1ccccc1,n,n,n,u,u,n
O=C(O)C1CC=CCC1C(=O)N1CCN(c2nc(-c3ccccc3)c3ccccc3n2)CC1 (stereo not given),n,n,n,x,u,u
CCOC(=O)c1[nH]c(C)c(C(=O)OCC(=O)N2CC(=O)Nc3ccccc32)c1C,n,n,n,9.28µM,u,u
Cc1ccc(SCCC(=O)NCCSCc2ccco2)cc1,u,n,-100,n,n,n
COc1ccc(-c2cc(C(C)=O)c(C)n2CCC(=O)Nc2ccc(C)c(Cl)c2)cc1,n,x,+,x,x,x
COc1ccc(-c2ccc(SCC(=O)NC3CCCCC3)nn2)cc1OC,n,n,n,n,n,n
Nc1cc(-c2ccc(Cl)cc2)nn1S(=O)(=O)c1cccc2nsnc12,n,n,n,u,x,u
Cc1ccc(NC(=O)c2ccc3c(c2)C(=O)N(Cc2cccnc2)C3=O)c(C)c1,n,n,n,u,n[5.75 µM],n
COc1ccc(CNS(=O)(=O)c2ccc3c(c2)CC(C)N3C(=O)C2CC2)cc1 (stereo not given),n,n,u,u,n,22µM
Cc1ccc(C2C=C(c3ccc(Cl)cc3)Nc3nc(NS(=O)(=O)c4ccccc4)nn32)cc1 (stereo not given),31.6µM,x,n,x,x,x
Cc1noc(C)c1C(=O)N1CCN(c2ccc(OCc3ccccc3)cc2)CC1,n,n,u,n,n,u
CCN1CCN(C(CNS(=O)(=O)c2ccc(Cl)cc2)c2ccccc2)CC1 (stereo not given),n,n,n,u,n,u
CCOC(=O)c1sc(Nc2ccccc2Cl)nc1C,n,n,n,n,n,u
COc1cccc(C(=O)NNc2c3ccccc3nc3ccccc23)c1,n,n,u,12µM,u,u
CCCOc1ccc(/C=N/NC(=S)Nc2ccccc2[N+](=O)[O-])c(O)c1,n,10µM,-100.8,u,2.62µM,u
COc1cc(-c2noc(C)c2C(=O)NCCO)cc(OC)c1OC,n,n,n,n,n,n
CN(CC(=O)Nc1ccccc1C(=O)NC1CC1)Cc1ccco1,n,n,n,n,n,n
CCN(CCN(C)C)C(=O)Cn1ncc2c([nH]c3ccc(C)cc32)c1=O,n,x,n,x,x,x
C#CCOCCOCCOCCNc1nc(N2CCN(C(=O)[C@H](CCC(=O)O)n3cc(C(N)CC(C)C)nn3)CC2)nc(N2CCN(C(=O)[C@H](CCC(=O)O)n3cc(C(N)[C@H](C)CC)nn3)CC2)n1 (stereo not given in full),32µM,n,x,n,u,n
N#Cc1c(C(F)(F)F)cc(-c2ccccc2)nc1SCC(=O)Nc1sc2c(c1C#N)CCC2,n,n,n,12µM,u,n
Cc1ccc(NC(=O)C2COc3ccccc3O2)nc1 (stereo not given),n,n,n,u,x,n
COCCNC(=O)CCC1CCN(Cc2cccc(Oc3ccccc3)c2)CC1,n,n,n,u,n,n
CCOC(=O)C1CCN(C(c2ccc(OCC)cc2)c2c(O)cc(C)n(CCOC)c2=O)CC1 (stereo not given),10µM,x,n,x,x,x
Cc1ccc(-c2ccc(CCC(=O)O)n2NC(=O)c2ccc([N+](=O)[O-])cc2)cc1,u,n,n,n,n,n
Cc1nc(CS(=O)(=O)c2ccc(Cl)cc2)cc(Sc2ccc(Cl)cc2)n1,n,n,n,2.33µM,3.29µM,u
Cc1ccc(C(=O)NCCc2cccs2)cc1,n,n,-61.0,u,n,n
CC(C)C(c1nnnn1Cc1ccco1)N1CCN(c2cccc(Cl)c2)CC1 (stereo not given),n,n,n,n,n,n
Cc1ccc([N+](=O)[O-])cc1N=Nc1c(C)[nH]n(C(N)=S)c1=O,n,n,n,n,x,n
